Only some compounds are listed: those with a hit (about 2.4% of all), similar ones and a draw of the others.
M1 antag = blocks human M1 muscarinic receptor; P11229; CHO-K1 hM1, Fluo-8 calcium fluorescence, ACh EC80 antagonist; inhibition, % at 3 µM; actives 1.3% (n = 360,000);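 active = percent inhibition above its own plate's cutoff, namely the mean of that plate's compound wells plus 3 SD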;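 note: peak over basal fluorescence ratio during 140 s after agonist addition; 0% = ACh EC80 plus DMSO and 100% = DMSO alone without agonist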
Target sequence (P11229 whole entry, looked up): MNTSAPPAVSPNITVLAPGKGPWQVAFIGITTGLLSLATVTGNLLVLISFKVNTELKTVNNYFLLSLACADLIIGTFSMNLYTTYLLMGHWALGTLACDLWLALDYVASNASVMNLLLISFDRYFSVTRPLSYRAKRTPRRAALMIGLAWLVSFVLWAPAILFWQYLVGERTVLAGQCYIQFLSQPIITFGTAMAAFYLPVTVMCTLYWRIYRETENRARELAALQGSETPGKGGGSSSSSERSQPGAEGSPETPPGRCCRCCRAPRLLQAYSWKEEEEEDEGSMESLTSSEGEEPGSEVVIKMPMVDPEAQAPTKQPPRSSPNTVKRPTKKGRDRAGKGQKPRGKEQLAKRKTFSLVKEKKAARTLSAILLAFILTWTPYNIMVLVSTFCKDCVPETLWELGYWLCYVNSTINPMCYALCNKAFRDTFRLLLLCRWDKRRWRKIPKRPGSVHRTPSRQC
CHO-K1 Ca antag = nonselective inhibitor or artifact in parental CHO-K1 cells | ATP-induced calcium, Fluo-8 fluorescence | inhibition, % at 3 µM | actives 0.6% (n = 360,000) | AID 602250;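 active = inhibition above a per-plate cutoff, the plate's mean sample inhibition plus 3 SD, cut at about 24% in these data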;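 note: 0% = DMSO plus EC80 ATP and 100% = DMSO alone without ATP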
CHO-K1 Ca PAM = M1 PAM counterscreen hit in parental CHO-K1 cells; ATP EC20, Fluo-8 calcium fluorescence; 0% at ATP EC20, 100% at ATP max; activation, % at 3 µM; actives 0.02% (n = 360,000); AID 602247;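 active = activation above the run cutoff, the mean activation of all test compounds plus 3 SD, cut at about 40% in these data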;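 note: peak over basal fluorescence ratio in a 140 s read after ATP addition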
CHRM1 PAM = potentiates human M1 receptor response to acetylcholine; actives 0.088% (n = 360,000); activation, % at 3 µM; CHO-K1 hM1, Fluo-8 calcium fluorescence, ACh EC20; 0% = ACh EC20, 100% = maximal ACh; AID 588819; in the data active = activation above about 19%, passing the limit was not always enough
CHO-K1 Ca ag = nonselective activator or artifact in parental CHO-K1 cells; AID 602248; Fluo-8 calcium fluorescence; scaled to maximal ATP response, vehicle zero; activation, % at 3 µM; actives 0.48% (n = 360,000); in the data active = activation above about 15%;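 note: untransfected CHO-K1 host cells lacking M1 receptor as counterscreen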
CHRM1 agonist = activates human CHRM1 receptor; P11229; CHO-K1 hM1, Fluo-8 calcium fluorescence, agonist mode; 0% DMSO, 100% acetylcholine EC100; activation, % at 3 µM; actives 0.33% (n = 360,000); AID 588814;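 active = activation above the run's mean compound activation plus 3 SD, cut at about 16% in these data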;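 note: peak over basal fluorescence ratio within a 140 s kinetic read after compound addition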
The depositor's hits bear a star; nt = not tested or not shown.

SMILES	M1 antag	CHO-K1 Ca antag	CHO-K1 Ca PAM	CHRM1 PAM	CHO-K1 Ca ag	CHRM1 agonist
CCCn1nnc(NC(=O)c2ccc([N+](=O)[O-])cc2Cl)n1	-2.8	-1.1	22.7	10.7	15.2*	-10.7
CN(C)CCCN(Cc1ccccc1)C(=S)Nc1cccc(C(F)(F)F)c1	6.8	4.1	3.5	-4.6	1.7	-5.9
CCOC(=O)C1(C)CCN1C(=O)c1cccs1 (configuration not stated)	7.3	8.9	2.2	-2.1	0.9	-1.2
O=C(Nc1ccccc1)c1cc(C2CCCN(C(=O)CCc3ccccc3)C2)on1 (configuration not stated)	-12.2	-5.7	12.2	0.3	1.5	-4.3
NNC(=O)c1nnn(-c2nonc2N)c1-c1cccs1	-28.6	-20.4	9.0	21.6*	1.1	2.5
Cc1cc2c(cc1C)N(C(=O)CSc1nncn1C)C(C)(C)c1ssc(=S)c1-2	23.5	-33.0	27.9	-31.3	-0.7	-12.2
Cc1noc(C)c1S(=O)(=O)N1CCCC1C(=O)O (configuration not stated)	-2.7	-10.9	4.9	13.7	-0.3	0.2
CN(C)NC(=S)NC1CCS(=O)(=O)C1 (configuration not stated)	-23.1	-16.6	29.8	16.7	1.1	-0.4
O=C(CSc1nnc(Cn2nnc3ccccc32)o1)N(Cc1ccc(Cl)cc1)c1ccccc1	20.1*	19.4	-1.2	-12.4	3.4	1.0
COc1ccc(Nc2nc(N)nc(CN3CCC(Cc4ccccc4)CC3)n2)cc1	33.1*	-7.6	14.3	-26.6	0.8	-11.8
O=C1Nc2ccccc2Oc2cc([N+](=O)[O-])cc(Oc3ccccc3)c21	-6.8	2.7	7.8	3.9	3.9	3.0
CCOc1cc(S(=O)(=O)NC2CCCCC2)ccc1F	4.0	6.8	10.0	0.2	24.3*	-5.1
CC(C)(C)CN1CCN(Cc2cccnc2)CC1CCO (configuration not stated)	-12.9	-6.9	7.3	3.5	0.5	-4.8
O=C(Nc1ccc(C(=O)N2CCCC2)cc1)c1cc(F)c(F)cc1Cl	2.7	1.6	-2.1	-3.2	0.7	-1.3
C=C1C(=O)[C@]23C[C@H]1CCC2[C@@]1(C)C(C[C@@H]3O)[C@](C)(C(=O)O)C[C@H](O)[C@@H]1O (some centres not stated)	-4.8	4.1	13.9	7.7	0.9	-2.5
COc1ccc(CCNC(=O)c2cc3cc(F)ccc3nc2C)cc1OC	-0.5	-4.4	11.9	-3.2	15.5*	15.2
O=C(N/N=C/c1ccc2cccc(OCc3ccccc3)c2n1)c1ccc(Cl)cc1	34.4*	19.3	-3.6	-10.3	2.3	-1.4
O=C(CSc1nnc(-c2cccnc2)n1-c1ccc(SC(F)F)cc1)N1CCCc2ccccc21	2.5	23.7*	-13.2	7.7	0.0	-7.5
CN(c1ccccc1)S(=O)(=O)c1ccc(C(=O)NCC(c2ccco2)N2CCCCC2)cc1 (configuration not stated)	36.1*	-18.4	14.1	-18.8	4.2	-6.4
CN(/N=C/c1ccc(-c2ccc([N+](=O)[O-])cc2)o1)c1ccccc1	4.0	30.1*	-13.4	1.7	17.1*	15.5
Cc1ccc(/C=N/NC(=O)c2ccccc2OCc2ccc(F)cc2)o1	-15.2	-19.1	42.8*	16.9	5.5	-2.6
Cn1c(=O)c(N)c2c3c(c(Br)ccc31)C(=O)c1ccccc1-2	12.7	0.8	13.6	-2.1	31.7*	16.2*
O=C(Nc1nnc(SCc2ccccn2)s1)C1CC(=O)N(c2ccc(F)cc2)C1 (configuration not stated)	24.9*	3.1	-26.6	0.8	0.5	-2.4
O=C1CC(c2ccc(F)cc2)Cc2nc(N3CCN(c4ccccc4)CC3)ncc21 (configuration not stated)	3.8	40.2*	-2.1	-3.5	1.0	-2.8
O=C(CNC(=O)C1CCCCC1)NNC(=O)c1ccccc1Br	1.4	-7.1	-0.6	-0.5	0.4	-3.2
SMILES	M1 antag	CHO-K1 Ca antag	CHO-K1 Ca PAM	CHRM1 PAM	CHO-K1 Ca ag	CHRM1 agonist
CN(Cc1cccnc1)C(=O)c1cc(COc2ccc3c(c2)CCCC3)on1	63.5*	11.8	-2.3	-21.4	12.7	0.4
CN1CCN(C(=O)N2c3ccccc3C=Cc3ccccc32)CC1	93.6*	1.3	2.5	-23.5	-0.1	-4.8
CCCCCCCCN1C(=O)[C@H](CC(=O)NCCCOCCCC)C[C@@]2(C(=O)OCC)CCCC=C12	nt	-27.8	11.9	nt	-0.6	nt
O=C(Cn1cnc2ccccc21)N1CCc2ccccc21	0.2	28.1*	-15.8	14.1	-0.3	2.1
COc1cccc(S(=O)(=O)N(C)C[C@@H]2OCc3cnnn3CCCC(=O)N([C@@H](C)CO)C[C@H]2C)c1	-13.8	9.8	6.4	5.6	-0.3	-5.6
O=C(O)c1ccc2nc(-c3ccccc3)sc2c1	8.1	28.7*	-16.5	-6.7	-0.1	-0.6
COc1ccc(S(=O)(=O)Nc2ccc(N3CCOCC3)cc2)cc1	-5.3	10.5	-12.4	11.3	0.7	1.2
CCOC(=O)c1c(-c2ccccc2)nnn1-c1nc(OCC)nc(N2CCCCC2)n1	3.1	53.8*	-1.0	-9.5	7.7	-4.2
CC(C)(C)OC(=O)CNC(=O)c1nc[nH]c1C(=O)NCc1ccc(CNC(=O)OC(C)(C)C)cc1	34.2*	16.9	-18.8	-24.5	12.0	-1.8
CC(O)CN(C)CC/C=C1/c2ccccc2CSc2ccccc21 (configuration not stated)	62.9*	8.2	-7.4	-24.4	0.5	-10.3
O=[N+]([O-])c1ccc(N2CCN(Cc3ccccc3)CC2)s1	-30.4	-13.2	-4.4	23.5	3.4	-6.1
O=S1(=O)N=C(N2CCCc3ccccc32)c2ccccc21	-1.1	-10.3	4.8	0.4	-0.1	-4.7
CCOCCCn1c(=S)[nH]c2cc(C(=O)N3CCC(C(N)=O)CC3)ccc2c1=O	19.5	24.6*	-6.8	-5.1	-0.3	-1.8
Cc1cc(C)c2c(=O)[nH]c(SCC(=O)c3ccc(C)c(C)c3)nc2n1	2.1	-8.2	17.1	10.9	0.0	-9.6
COCc1c(C(=O)OCC(=O)N2c3ccccc3CC2C)oc2ccccc12 (configuration not stated)	8.7	24.4*	-6.7	9.5	0.0	-1.3
Cc1ccc(NC(=O)COC(=O)Cc2c[nH]c3ccccc23)cc1	-10.2	-6.6	1.1	3.3	1.6	-0.9
NC(Cc1ccc(Cl)cc1)c1csc(Nc2ccc(-c3ccccc3)nn2)n1 (configuration not stated)	12.8	7.6	20.3	3.4	13.4	12.4
O=C(CCC(=O)N1CCOc2ccccc21)Nc1ccccc1Br	19.8	-0.7	8.5	-11.0	5.5	-3.3
CCN(CC)CCn1c2ccccc2c2n[nH]c(=S)nc21	35.8*	9.0	-3.9	-27.5	0.1	-10.3
C[C@H](CO)N1C[C@H](C)[C@@H](CN(C)CC2CC2)Oc2c(NC(=O)C3CC3)cccc2C1=O	5.6	-4.7	-1.4	-3.0	0.1	-7.1
COC(=O)c1ccc2nccnc2c1	11.7	-10.3	22.7	-4.5	0.0	-1.2
N#CC1(NC(=O)COC(=O)c2nccnc2N)CCCCC1	12.3	5.1	-10.5	-0.8	0.2	-1.5
CCCCOc1ccc(C(=O)N2CCCC2)cc1	1.3	15.2	13.7	1.2	-0.3	-4.7

Assay outcomes as filed in PubChem.
